Test results from PubChem BioAssay (NCATS).
Inconclusive results are not listed. Where a call stands in place of a potency, no number is given. Active and inactive are the calls of the source. The call rests on the fitted dose curve; in most records, active means well fitted cell-killing curve with a large enough effect; inconclusive means small, poorly fitted or top-dose-only effect; inactive means flat fitted curve, though single readings scatter.

Assay: Cell Viability - LYMP2-015 (AID 971); further: nearly all actives have a fitted effect of over 55% in size
Conditions: LYMP2-015 lymphoblastoid cell viability; series mostly up to 92.2 µM
Text: NIH Chemical Genomics Center [NCGC]
NIH Molecular Libraries Screening Centers Network [MLSCN]
National Institutes of Environmental Health Sciences [NIEHS]
National Toxicology Program [NTP]
We have developed a 1536-well cell-based assay for quantitative high throughput screening (qHTS) against a number of cell lines to determine in vitro cytotoxicity of small molecules. This particular assay uses a human lymphoblastoid cell line (LYMP2-015) purchased from Coriell Institute for Medical Research.
NCGC Assay Protocol Summary:
The CellTiter-Glo luminescent cell viability assay (Promega) is a homogeneous method to measure the number of viable cells in culture. The end point readout of this assay is based on quantitation of intracellular ATP, an indicator of metabolic activity, using the luciferase reaction. Luciferase catalyzes the oxidation of beetle Luciferin to oxyluciferin and light in the presence of ATP. The luminescent signal is proportional to amount of ATP present.
Using the CellTiter-Glo luminescent cell viability assay, the amount of cellular ATP was measured in the lymphoblastoid cell line with complete culture medium following compound treatment for 24 hours. The assay was performed in opaque white Kalypsys 1536-well plates. In the screen, tetraoctylammonium bromide was used as positive control. Library compounds were measured for their ability to cause acute toxicity in the cell line, as reflected by a decrease in intracellular ATP levels, in a concentration-dependent manner. […] AC50 values were determined from concentration-response data modeled with the standard Hill equation.
qHTS protocol for CellTiter Glo lymphoblastoid cellular assay
[Step] [Parameter] [Value] [Description]
1. Reagent; 5 uL; 2500 lymphoblastoid cells/well
2. Time; 5 hr; 37 C incubation
4. Controls; 23 nL; Tetraoctylammonium bromide 6.4pM to 92 uM
5. Time; 24 hr; 37 C incubation
6. Reagent; 5 uL; CellTiter Glo reagent
7. Time; 30 min; Room Temperature
8. Detection; Luminescence; Viewlux plate reader
Keywords: cell viability, cytotoxicity, lymphoblastoid cell line, luminescence, NTPHTS, NTPHTS_NCGC, NIEHS, DSSTox, MLSMR, MLSCN, NIH Roadmap, qHTS, NCGC
Potency means the concentration at half of the fitted maximal effect.

Row | Structure (SMILES) | Potency
1 | CC(C)O | inactive
2 | CO | inactive
3 | CC/C=C\C/C=C\C/C=C\CCCCCCCC(=O)O | 50.1 µM (active)
4 | CC(C)(C)CC(C)(C)c1ccc(OCCO)cc1 | inactive
5 | C[C@H](CCC(=O)O)[C@H]1CC[C@H]2[C@@H]3CC[C@@H]4C[C@H](O)CC[C@]4(C)[C@H]3C[C@H](O)[C@]12C | inactive
6 | [O-][N+](=Nc1ccccc1)c1ccccc1 | inactive
7 | OCC(O)CO | inactive
8 | C/C=C/C=C/C(=O)O | inactive
9 | CC1=CC(=O)NS(=O)(=O)O1 | inactive
10 | O=c1n(CC2CO2)c(=O)n(CC2CO2)c(=O)n1CC1CO1 (stereo not given) | 39.8 µM (active)
11 | OC[C@H]1O[C@@H]2O[C@H]3[C@H](O)[C@@H](O)[C@@H](O[C@H]4[C@H](O)[C@@H](O)[C@@H](O[C@H]5[C@H](O)[C@@H](O)[C@@H](O[C@H]6[C@H](O)[C@@H](O)[C@@H](O[C@H]7[C@H](O)[C@@H](O)[C@@H](O[C@H]1[C@H](O)[C@H]2O)O[C@@H]7CO)O[C@@H]6CO)O[C@@H]5CO)O[C@@H]4CO)O[C@@H]3CO | inactive
12 | Oc1cccc(O)c1O | inactive
13 | Nc1ncnc2c1ncn2[C@H]1CC[C@@H](CO)O1 | inactive
14 | CCCCC | inactive
15 | Cc1ccc(S(=O)(=O)O)cc1C | inactive
16 | COC(=O)c1ccccc1O | inactive
17 | Nc1nccs1 | inactive
18 | OCc1ccccc1 | inactive

Row | Structure (SMILES) | Potency
19 | C[C@H](CCC(=O)O)[C@H]1CC[C@H]2[C@@H]3[C@H](O)C[C@@H]4C[C@H](O)CC[C@]4(C)[C@H]3C[C@H](O)[C@]12C | inactive
20 | CC1=CCC2CC1C2(C)C (stereo not given) | inactive
21 | OCl | inactive
22 | O=P(O)(O)O | inactive
23 | CC[C@H]1OC(=O)[C@H](C)[C@@H](O[C@H]2C[C@@](C)(OC)[C@@H](O)[C@H](C)O2)[C@H](C)[C@@H](O[C@@H]2O[C@H](C)C[C@H](N(C)C)[C@H]2O)[C@](C)(O)C[C@@H](C)CN(C)[C@H](C)[C@@H](O)[C@]1(C)O | inactive
24 | Nc1ccc(N=Nc2ccccc2)c(N)n1 | inactive
25 | C=C1C(CCl)(CCl)C2(Cl)C(Cl)C(Cl)C1(Cl)C2(Cl)Cl (stereo not given) | 39.8 µM (active)
26 | CCCCO | inactive
27 | Oc1ccc(/C=C/c2cc(O)cc(O)c2)cc1 | inactive
28 | OB(O)O | inactive
29 | ClC(Cl)Cl | inactive
30 | CO/N=C(/C(=O)N[C@@H]1C(=O)N2C(C(=O)O)=C(COC(N)=O)CS[C@H]12)c1ccco1 | inactive
31 | c1ccc2ccccc2c1 | inactive
32 | NCCN | inactive
33 | Cc1ncc[nH]1 | inactive
34 | NC(N)=O | inactive
35 | CCOC(C)OCC | inactive
